Sampled rows, rich in hits. Any-hit rate of the full collection: about 2.4%.
Pf gamet viab: kills late stage P. falciparum gametocytes | P. falciparum stage V gametocytes, ATP luminescence, 24 h | inhibition, % at 10.9 µM | hit rate 0.065% among 150,000 | AID 743093;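 active = inhibition above the mean plus 3 SD of compounds within the control limits, set per campaign, cut at about 38% in these data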
MEKK3 PB1 HTS: MEKK3-MEK5 PB1 interaction, increase or decrease. Q99759. bead-based flow cytometry, Alexa488-MEK5 binding to MEKK3; actives lie on both sides; 0 = blocked by unlabeled MEK5, 100 = vehicle. binding response (% of control), % at 10 µM. hit rate 1.4% among 290,000. AID 1529;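 active = binding response more than 3 SD above or below the average of its plate-row segment, actives on both sides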;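 note: Alexa488 bead fluorescence after subtracting the streptavidin-only scavenger bead signal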
Target sequence (Q99759 whole entry, looked up): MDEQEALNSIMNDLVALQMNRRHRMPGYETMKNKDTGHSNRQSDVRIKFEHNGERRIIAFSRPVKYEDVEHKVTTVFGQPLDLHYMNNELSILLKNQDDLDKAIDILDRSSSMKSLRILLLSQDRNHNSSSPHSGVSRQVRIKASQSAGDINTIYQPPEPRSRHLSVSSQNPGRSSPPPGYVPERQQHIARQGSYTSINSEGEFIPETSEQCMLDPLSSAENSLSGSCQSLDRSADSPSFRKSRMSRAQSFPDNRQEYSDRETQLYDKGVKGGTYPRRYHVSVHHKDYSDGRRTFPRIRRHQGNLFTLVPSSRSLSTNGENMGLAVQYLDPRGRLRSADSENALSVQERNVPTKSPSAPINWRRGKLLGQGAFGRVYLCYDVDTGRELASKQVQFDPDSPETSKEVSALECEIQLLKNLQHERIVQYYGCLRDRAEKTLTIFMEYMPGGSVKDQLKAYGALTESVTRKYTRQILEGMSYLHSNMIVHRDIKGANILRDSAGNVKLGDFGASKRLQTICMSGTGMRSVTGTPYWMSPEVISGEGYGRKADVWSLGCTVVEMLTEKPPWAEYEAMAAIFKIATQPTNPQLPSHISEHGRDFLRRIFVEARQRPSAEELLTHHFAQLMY
Arbovirus anti: blocks arbovirus infection; arbovirus infection cell-based antiviral screen; inhibition, % at 10 µM; hit rate 0.37% among 200,000; in the data active = inhibition above about 30%
MEKK2mut PB1 HTS: signal of MEK5 binding to mutant human MEKK2 PB1 domain | bead flow cytometry, Alexa488-MEK5 binding to MEKK2 mutant | percent response, % at 10 µM | hit rate 0.35% among 290,000; in the data active = percent response above about 24%, passing the limit was not always enough
MEKK2wt PB1 HTS: raises or lowers MEK5 binding to wildtype human MEKK2 PB1 domain; Q9Y2U5; bead flow cytometry, Alexa488-MEK5 binding to MEKK2 WT; actives lie on both sides; binding response (% of control), % at 10 µM; hit rate 1.1% among 290,000; AID 1531; in the data active = binding response below about 67% or above about 130%
MEKK2wt confirm: raises or lowers MEK5 binding to wildtype human MEKK2, retest. shares compounds with MEKK3 PB1 HTS. hit rate 2.4% among 5,900. binding response (% of control), % at 10 µM. AID 1892. bead flow cytometry, Alexa488-MEK5 binding to MEKK2 WT; actives lie on both sides; in the data active = binding response below about 16% or above about 210%; inactive = in between
MEKK2mut-MEK5: signal of MEK5 binding to mutant human MEKK2, retest; shares compounds with MEKK3 PB1 HTS; bead flow cytometry, Alexa488-MEK5 binding to MEKK2 mutant; percent response, % at 10 µM; hit rate 2% among 5,900; AID 1893; in the data active = percent response mostly above about 71%, no sharp cut-off; inactive = mostly below about 38%;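 note: higher means compound restores mutant binding toward wildtype level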
MEKK3 confirm: confirmation of inhibitors of MEK5 binding to human MEKK3; shares compounds with MEKK3 PB1 HTS; bead flow cytometry, Alexa488-MEK5 binding to MEKK3; active compounds read low; binding response (% of control), % at 10 µM; hit rate 1.8% among 5,900; AID 1894;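 active = binding response below 72% of control, or above a set upper limit, though filed actives all read lower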;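 note: lower values mean stronger disruption of MEK5 binding to MEKK3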
A number is an active result; [ ] = dose if it differs, or a comment.

For COc1ccc(P(=O)(COc2ccc([N+](=O)[O-])cc2)c2ccc(OC)cc2)cc1 the results were MEKK3 PB1 HTS 66[inhibitor], Arbovirus anti inactive, MEKK2mut PB1 HTS inactive, MEKK2wt PB1 HTS inactive, MEKK2wt confirm inactive, MEKK2mut-MEK5 inactive and MEKK3 confirm inactive.
Screening O=C(CCN1C(=O)COc2ccccc21)NCCCN1CCc2ccccc2C1 returned Pf gamet viab inactive, MEKK3 PB1 HTS inactive, Arbovirus anti inactive, MEKK2mut PB1 HTS inactive and MEKK2wt PB1 HTS inactive.
For COc1ccc(/C=C(\NC(=O)c2ccccc2Cl)C(=O)NCCCC(=O)O)cc1 the results were MEKK3 PB1 HTS inactive, Arbovirus anti inactive, MEKK2mut PB1 HTS inactive and MEKK2wt PB1 HTS inactive.
`Cc1cc2cc(CN(CC3CCCO3)C(=S)NCc3ccco3)c(=O)[nH]c2cc1C` (centres undefined) gave Pf gamet viab inactive, MEKK3 PB1 HTS 147.0, Arbovirus anti inactive, MEKK2mut PB1 HTS inactive, MEKK2wt PB1 HTS inactive, MEKK2wt confirm inactive, MEKK2mut-MEK5 inactive and MEKK3 confirm inactive.
`Cc1cc(C(=O)N2CCc3ccccc3C2)on1` gave MEKK3 PB1 HTS inactive, MEKK2mut PB1 HTS inactive and MEKK2wt PB1 HTS inactive.
`CCCSc1nc(N)cc(=O)[nH]1` gave MEKK3 PB1 HTS 35[inhibitor], Arbovirus anti inactive, MEKK2mut PB1 HTS inactive, MEKK2wt PB1 HTS 46[inhibitor], MEKK2wt confirm inactive, MEKK2mut-MEK5 inactive and MEKK3 confirm inactive.
For COC(=O)c1ccc(N2CCN(S(=O)(=O)c3ccc(C)cc3)CC2)c([N+](=O)[O-])c1 the results were MEKK3 PB1 HTS inactive, Arbovirus anti inactive, MEKK2mut PB1 HTS inactive and MEKK2wt PB1 HTS inactive.
For O=C(COC(=O)CCN1C(=O)/C(=C\C=C\c2ccccc2)SC1=S)Nc1cc(F)ccc1F the results were Pf gamet viab inactive, MEKK3 PB1 HTS inactive, Arbovirus anti inactive, MEKK2mut PB1 HTS inactive, MEKK2wt PB1 HTS 58[inhibitor], MEKK2wt confirm inactive, MEKK2mut-MEK5 inactive and MEKK3 confirm inactive.
C=CCOC(=O)c1ccc(N2CCN(c3ccccc3)CC2)nc1 was read as MEKK3 PB1 HTS inactive, MEKK2mut PB1 HTS inactive and MEKK2wt PB1 HTS inactive.
For COc1ccc(C(=S)N2CCOCC2)cc1OC(=O)c1cc(OC)c(OC)c(OC)c1 the results were MEKK3 PB1 HTS inactive, MEKK2mut PB1 HTS inactive and MEKK2wt PB1 HTS inactive.
`CCOC(=O)c1sc(=NC(=O)c2c(F)cccc2F)n(C)c1C` gave MEKK3 PB1 HTS inactive, MEKK2mut PB1 HTS inactive and MEKK2wt PB1 HTS inactive.
`CCOc1cc(C(=O)Nc2ncn[nH]2)cc(OCC)c1OCC` gave Pf gamet viab inactive, MEKK3 PB1 HTS inactive, Arbovirus anti inactive, MEKK2mut PB1 HTS inactive and MEKK2wt PB1 HTS inactive.
Screening O=C(NCc1cccs1)C1CCCN1C(=O)Nc1ccccc1[N+](=O)[O-] (centres undefined) returned MEKK3 PB1 HTS inactive, MEKK2mut PB1 HTS inactive and MEKK2wt PB1 HTS inactive.
`Cc1ccc(-n2nnc(-c3cccnc3)n2)cc1` gave Pf gamet viab inactive, MEKK3 PB1 HTS 78[inhibitor], MEKK2mut PB1 HTS inactive, MEKK2wt PB1 HTS inactive, MEKK2wt confirm inactive, MEKK2mut-MEK5 inactive and MEKK3 confirm inactive.
For CCc1ccc(NC(=O)CCC(=O)Nc2nnc(C(F)(F)F)s2)cc1 the results were MEKK3 PB1 HTS inactive, MEKK2mut PB1 HTS inactive and MEKK2wt PB1 HTS inactive.
`S=C(NCc1ccncc1)Nc1cccc(Cl)c1` gave Pf gamet viab inactive, MEKK3 PB1 HTS inactive, Arbovirus anti inactive, MEKK2mut PB1 HTS inactive and MEKK2wt PB1 HTS inactive.
`COc1ccc(C(=O)CCN2CCc3cc(OC)c(OC)cc3C2)cc1` gave Pf gamet viab inactive, MEKK3 PB1 HTS 1.0[inhibitor], Arbovirus anti inactive, MEKK2mut PB1 HTS inactive, MEKK2wt PB1 HTS 1.0[inhibitor], MEKK2wt confirm inactive, MEKK2mut-MEK5 inactive and MEKK3 confirm inactive.
Screening COc1ccc(-c2csc3nc(-c4cccnc4)nc(Cl)c23)cc1OC returned Pf gamet viab inactive, MEKK3 PB1 HTS 145, Arbovirus anti inactive, MEKK2mut PB1 HTS inactive, MEKK2wt PB1 HTS inactive, MEKK2wt confirm inactive, MEKK2mut-MEK5 inactive and MEKK3 confirm inactive.
Screening COc1ccc(C2C(C(=O)Nc3cc(C)on3)c3ccccc3C(=O)N2C)cc1 (centres undefined) returned MEKK3 PB1 HTS inactive, Arbovirus anti inactive, MEKK2mut PB1 HTS inactive and MEKK2wt PB1 HTS inactive.
Cc1ccc(-n2ncc3c2CCCC3NC(=O)c2ocnc2C)cc1C (centres undefined) was read as MEKK3 PB1 HTS inactive, MEKK2mut PB1 HTS inactive and MEKK2wt PB1 HTS inactive.
`O=C(NCCC1=CCCCC1)C(=O)c1c[nH]c2ccccc12` gave MEKK3 PB1 HTS 133, Arbovirus anti inactive, MEKK2mut PB1 HTS inactive, MEKK2wt PB1 HTS inactive, MEKK2wt confirm inactive, MEKK2mut-MEK5 inactive and MEKK3 confirm inactive.
`CC(=O)OCCNc1cc(SCc2ccco2)c2nonc2c1[N+](=O)[O-]` gave MEKK3 PB1 HTS 146, Arbovirus anti inactive, MEKK2mut PB1 HTS inactive, MEKK2wt PB1 HTS inactive, MEKK2wt confirm inactive, MEKK2mut-MEK5 inactive and MEKK3 confirm inactive.
`OCCNc1nc(Nc2ccc(Br)cc2)nc2ccccc12` gave Pf gamet viab inactive, MEKK3 PB1 HTS inactive, Arbovirus anti inactive, MEKK2mut PB1 HTS inactive, MEKK2wt PB1 HTS 146, MEKK2wt confirm inactive, MEKK2mut-MEK5 inactive and MEKK3 confirm inactive.
O=c1[nH]c(NCCO)nnc1Cc1ccccc1 was read as MEKK3 PB1 HTS inactive, MEKK2mut PB1 HTS inactive and MEKK2wt PB1 HTS inactive.
`COc1ccc(-n2nc3c(N)n[nH]c3cc2=O)cc1` gave Pf gamet viab inactive, MEKK3 PB1 HTS 67.0[inhibitor], Arbovirus anti inactive, MEKK2mut PB1 HTS inactive, MEKK2wt PB1 HTS inactive, MEKK2wt confirm inactive, MEKK2mut-MEK5 inactive and MEKK3 confirm 68.0.
Screening COc1ccccc1N(CC(=O)NCC1CCCO1)C(=O)CNS(=O)(=O)c1ccc(C)cc1 (centres undefined) returned MEKK3 PB1 HTS inactive, Arbovirus anti inactive, MEKK2mut PB1 HTS inactive and MEKK2wt PB1 HTS inactive.
`CCOC(=O)[C@@H]1[C@H]2COc3ccc(Br)cc3[C@@H]2N2C(=O)N(c3ccc(F)cc3)C(=O)[C@]12C` gave Pf gamet viab inactive, MEKK3 PB1 HTS inactive, MEKK2mut PB1 HTS inactive and MEKK2wt PB1 HTS inactive.
`COc1ccc(C(=O)NCCC2=CCCCC2)cc1` gave Pf gamet viab inactive, MEKK3 PB1 HTS 131.0, Arbovirus anti inactive, MEKK2mut PB1 HTS inactive, MEKK2wt PB1 HTS inactive, MEKK2wt confirm inactive, MEKK2mut-MEK5 inactive and MEKK3 confirm inactive.
